According to PubChem BioAssay (EPA / NIEHS):
Inconclusive results are not listed. Active and inactive are the calls of the source. The calls were made as follows: active = hit-call score of the fitted dose curve at least 0.9, where 1 is the maximum; inconclusive = response in the unintended direction; inactive = score below 0.9.

biological target: Peroxisome proliferator-activated receptor gamma (Homo sapiens) (UniProt P37231); assay: OT_PPARg_PPARgSRC1_0480: Odyssey Thera (OT) 8-hour Protein-Complementation Assay for Peroxisome Proliferator-activated Receptor Gamma / SRC-1 Co-activator (AID 2283387);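 also: nuclear to cytoplasmic split Venus YFP fluorescence ratio reporting PPARg SRC-1 interaction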
Procedure: OT_PPARg_PPARgSRC1_0480 is a cell-based assay that uses HEK293T, a human kidney cell line, with measurements taken at 8 hours after chemical dosing in a 384-well plate.OT_PPARg_PPARgSRC1_0480 is one of one assay component(s) measured or calculated from the OT_PPARg_PPARgSRC1_0480 assay. It is designed to make measurements of protein fragment complementation, a form of binding reporter, as detected with fluorescence intensity signals by Protein-fragment Complementation technology.Data from the assay component OT_PPARg_PPARgSRC1_0480 was analyzed into 1 assay endpoint. This assay endpoint, OT_PPARg_PPARgSRC1_0480, was analyzed in the positive analysis fitting direction relative to DMSO as the negative control and baseline of activity. Using a type of binding reporter, measures of receptor for gain-of-signal activity can be used to understand the binding at the pathway-level as they relate to the gene PPARG. Furthermore, this assay endpoint can be referred to as a primary readout, because the performed assay has only produced 1 assay endpoint. To generalize the intended target to other relatable targets, this assay endpoint is annotated to the nuclear receptor intended target family, where the subfamily is non-steroidal.
The OT PPARg/SRC-1 assay assessed receptor-chemical interactions using a rapidly maturing, intensely fluorescent mutant of YFP known as Venus, rationally dissected into two separate fragments. The fragments were obtained as follows: first, fragments coding for YFP1 and YFP2 (corresponding to amino acid residues 1-158 and 159-239 of the full length YFP, respectively) were generated by oligonucleotide synthesis (Blue Heron Biotechnology), and then PCR mutagenesis was used to generate the mutant fragments IFP1 and IFP2. Fusion constructs were transfected into HEK293T cells with a (Gly4Ser)2 linker between the PPARg/SRC-1 and YFP fragment genes to facilitate complementation when interacting proteins bring fragments into close proximity. The construct is transiently transfected in HEK293T cells 48 hours prior to treatment with test compounds. Cells are seeded into optical quality 384-well poly-D-lysine coated plates in MEM alpha medium (Invitrogen) supplemented with 10 percent FBS (Gemini Bio-Products) 1 percent penicillin and 1 percent streptomycin, and grown in 37C incubator equilibrated to 5 percent CO2. Cells are allowed to adhere for 24 hours prior to treatment with compounds of interest or controls for 8 hours. Cells are fixed in 4 percent formaldehyde and stained with Draq5 (BioStatus) to identify cells and subcellular compartment boundaries prior to signal detection. 8 Images per well were acquired on an Evotec Opera at 2 wavelengths (488 and 635nm), and the ratio of fluorescence in the nucleus relative to fluorescence in the cytoplasm (N/C Ratio) in the 488nm channel was calculated for a minimum of 350 cells per image.

Peroxisome proliferator-activated receptor gamma (Homo sapiens), sequence (P37231 whole entry, looked up, the tested form may be a part): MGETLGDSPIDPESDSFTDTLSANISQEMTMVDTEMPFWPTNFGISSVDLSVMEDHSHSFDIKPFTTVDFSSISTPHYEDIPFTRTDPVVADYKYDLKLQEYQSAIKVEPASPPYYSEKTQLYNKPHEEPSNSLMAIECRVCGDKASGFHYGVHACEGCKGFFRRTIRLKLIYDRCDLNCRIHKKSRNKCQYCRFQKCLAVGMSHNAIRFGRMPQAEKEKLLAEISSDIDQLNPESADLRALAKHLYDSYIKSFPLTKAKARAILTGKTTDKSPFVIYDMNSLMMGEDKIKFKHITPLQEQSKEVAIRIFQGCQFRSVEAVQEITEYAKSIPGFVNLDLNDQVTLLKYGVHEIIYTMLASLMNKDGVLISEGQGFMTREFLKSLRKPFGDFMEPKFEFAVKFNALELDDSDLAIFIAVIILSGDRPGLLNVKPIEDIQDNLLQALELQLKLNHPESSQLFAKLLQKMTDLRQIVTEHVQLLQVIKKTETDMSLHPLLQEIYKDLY

Structure (SMILES)	outcome
c1ccc2c(c1)Nc1ccccc1S2	inactive
c1cc2c3c(cccc3c1)CC2	inactive
CCCCN(CCCC)N=O	inactive
O=P(Oc1ccccc1)(Oc1ccccc1)Oc1ccccc1	inactive
c1ccc(OP(Oc2ccccc2)Oc2ccccc2)cc1	inactive
Nc1cc2c3c(c1)C(c1ccccc1)=N[C@@H](NC(=O)c1cccnc1)C(=O)N3CC2	inactive
CN(C)C(=O)Cl	inactive
[N-]=[N+]=[N-]	inactive
CCOP(=S)(Oc1ccc([N+](=O)[O-])cc1)c1ccccc1 (stereo not given)	inactive
ClC1=C(Cl)C2(Cl)C3C(Cl)C(Cl)CC3C1(Cl)C2(Cl)Cl (stereo not given)	inactive
O=C(O)C(Cl)Cl	inactive
Cc1ccc([N+](=O)[O-])cc1C	inactive
ClC(Cl)c1ccccc1	inactive
O=[N+]([O-])c1ccc(Cl)c(Cl)c1	inactive
Nc1ccc(Cl)cc1	inactive
FC(F)(F)c1ccc(Cl)cc1	inactive
O=P(OCC(Br)CBr)(OCC(Br)CBr)OCC(Br)CBr (stereo not given)	inactive
CC(C)(C)N(NC(=O)c1ccc(Cl)cc1)C(=O)c1ccccc1	inactive
Cc1ccc(N)cc1N	inactive
CCCCCCCc1ccc(O)cc1	inactive

Structure (SMILES)	outcome
O=S(=O)(c1ccc(O)cc1)c1ccc(O)cc1	inactive
O=C(O)CF	inactive
CCOC(=O)c1ccccc1N	inactive
CCOc1ccc(C(C)(C)COCc2cccc(Oc3ccccc3)c2)cc1	inactive
O=C(CBr)OCc1ccccc1	inactive
COCCOCCO	inactive
CC(C)(C)OOC(C)(C)C	inactive
OCC1CO1 (stereo not given)	inactive
CCCCOCCOP(=O)(OCCOCCCC)OCCOCCCC	inactive
CCCCC(CC)COC(=O)c1c(Br)c(Br)c(Br)c(Br)c1C(=O)OCC(CC)CCCC (stereo not given)	inactive
CCCCN(CC)C(=O)SCCC	inactive
CCOP(=S)(OCC)SCSCC	inactive
c1ccc2c(c1)sc1ccccc12	inactive
O=NN1CCCC1	inactive
COC(N)=O	inactive
CCC1(c2ccccc2)C(=O)N=C(O)NC1=O (stereo not given)	inactive
CCC(C)(C)c1ccc(O)cc1	inactive
O=c1ssc(Cl)c1Cl	inactive
CCCCN(CCCC)SN(C)C(=O)Oc1cccc2c1OC(C)(C)C2	inactive
CCCN(CCC)c1c([N+](=O)[O-])cc(C(C)C)cc1[N+](=O)[O-]	inactive
